In publication PMC7819943, “Rice protein-binding microarrays: a tool to detect cis-acting elements near promoter regions in rice”:
Whole data set: some 39,000 sequences, median “fluorescence intensity (a.u.)” near 4,300, cut for the highest 2% near 39,000. The sample holds the highest values, similar sequences and a random draw of the others, so the mix is not that of the screen.

biological target: T1, OsSMF1 (Oryza sativa, UniProt Q6ZLB0 1-436); assay: protein-binding microarray (RPBM); PBS, 2% BSA, 51.3 ng/ul salmon testes DNA, 50 uM zinc acetate, 200 nM TF, 25 C, 1 h; high values mean tight binding; details: protein: recombinant; tags: N-terminal polyhistidine and DsRed monomer fusion (pET32a); chain copies: 2; label: CyDye5-dUTP incorporated in the synthesized complementary strand; 3' TTTTT single-stranded linker to array surface; dsDNA, one strand shown
T1 sequence: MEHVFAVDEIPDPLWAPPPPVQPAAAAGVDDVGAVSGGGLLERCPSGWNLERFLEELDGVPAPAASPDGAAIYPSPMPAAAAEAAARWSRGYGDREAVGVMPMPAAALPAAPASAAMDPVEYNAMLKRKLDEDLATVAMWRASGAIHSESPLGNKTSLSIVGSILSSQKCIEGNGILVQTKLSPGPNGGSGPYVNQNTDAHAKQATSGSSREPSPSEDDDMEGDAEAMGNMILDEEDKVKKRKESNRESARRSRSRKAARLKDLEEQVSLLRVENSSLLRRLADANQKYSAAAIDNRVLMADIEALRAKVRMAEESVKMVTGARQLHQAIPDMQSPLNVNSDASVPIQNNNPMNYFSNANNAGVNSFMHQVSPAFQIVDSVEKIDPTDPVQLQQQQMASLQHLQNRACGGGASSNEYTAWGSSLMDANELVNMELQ
Method in brief: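 Binding signal is defined as the fluorescence intensity of each feature in arbitrary units, read on an Axon 4000B scanner. Transcription factors with N-terminal polyhistidine and DsRed fusions came from E. coli BL21-CodonPlus and were purified on Ni–NTA. They were incubated at 200 nM for 1 h at 25 °C on a custom Agilent array that had been made double-stranded with Cy5-dUTP, with 50 µM zinc acetate present, and the array was washed.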

Row | Sequence | binding signal
1 | AAAGGCACAGCAGGATGAAGATCTTGAAATGTTTCTTTGGCGGAGTCACCTAGTGCAG | 6510 fluorescence intensity (a.u.)
2 | CCGTCGACTCTGTGCCACGTCCTGTTGCTCGTCGGATTCCCGGAGTCACCTAGTGCAG | 14000 fluorescence intensity (a.u.)
3 | TACAAAATCATCCATCAACCGCAAAATCAGATATCGACCGCGGAGTCACCTAGTGCAG | 3800 fluorescence intensity (a.u.)
4 | GCGTGGAGTGGAGAGTGGAGAGGCATGGGAGGCATGGCAGCGGAGTCACCTAGTGCAG | 42900 fluorescence intensity (a.u.)
5 | GGGCGCACCTACAGCACCAAGTGTAACCAGAGCTTACACACGGAGTCACCTAGTGCAG | 3420 fluorescence intensity (a.u.)
6 | TAAACTTCGGTGGCATGTCATCATCTTCAAACTCATCTTTCGGAGTCACCTAGTGCAG | 4670 fluorescence intensity (a.u.)
7 | ACGGTAGGAGCTGCAGCGGTCGGGGTGGGAGCAGGGGTCGCGGAGTCACCTAGTGCAG | 3440 fluorescence intensity (a.u.)
8 | CCACACACCATTGCCGCATCATCCACCACCGCCTCCTCAGCGGAGTCACCTAGTGCAG | 5210 fluorescence intensity (a.u.)
9 | ACATTATCATGTCACGTCGTCGCGTAATCATGGGTACCCACGGAGTCACCTAGTGCAG | 4200 fluorescence intensity (a.u.)
10 | TCTACTCCTAAATCCACATCATCTTTAGCAAAAGCAACAACGGAGTCACCTAGTGCAG | 4670 fluorescence intensity (a.u.)
11 | TGCTATGCTATGGCAAGAACATCTTGAGCCATGACATCATCGGAGTCACCTAGTGCAG | 4390 fluorescence intensity (a.u.)
12 | AGTTGATAGGAGTAGCTTGAAGAAGCAGAGACAGCTAGATCGGAGTCACCTAGTGCAG | 37600 fluorescence intensity (a.u.)
13 | ATAGAGATCACAGTCACACACATATGGCCTGTGCATTTACCGGAGTCACCTAGTGCAG | 3720 fluorescence intensity (a.u.)
14 | CACGGGGTGGTCGCGGGTCACAGTGACGGACGGTGCACGGCGGAGTCACCTAGTGCAG | 20200 fluorescence intensity (a.u.)
15 | GGAACTTCTGTTTAGGCATTTGCACCTGAAATATGATCTGCGGAGTCACCTAGTGCAG | 3190 fluorescence intensity (a.u.)
16 | GTTTTATGGTTGGAGGTCATGAATCATACTCGTGTCATAGCGGAGTCACCTAGTGCAG | 7410 fluorescence intensity (a.u.)
17 | TGTGTGCGTGTGTTGTGACTTATGATGTGTTTCTTAAGAACGGAGTCACCTAGTGCAG | 4170 fluorescence intensity (a.u.)
18 | TTTATTACACAACGCAACTGGCCAGACTTTAGCGGGTCATCGGAGTCACCTAGTGCAG | 46000 fluorescence intensity (a.u.)
19 | ACGGGCACGACGACCGTCGTGCTCACGGCCGCCGACGTCGCGGAGTCACCTAGTGCAG | 4140 fluorescence intensity (a.u.)
20 | GATGTGCGATAGCAGAATGGTGCTAAGTGAGTCACATCGTCGGAGTCACCTAGTGCAG | 3970 fluorescence intensity (a.u.)
21 | GTGTGCTCTTGCATACATACTTGGGCTTATCTAGCTGCGTCGGAGTCACCTAGTGCAG | 5510 fluorescence intensity (a.u.)
22 | TCAGCGGCAGCCCACCCGACTGGGCCGGTCATCGGCGCCACGGAGTCACCTAGTGCAG | 3470 fluorescence intensity (a.u.)
23 | CGCGCGTGCGGTTCTTGTGTCCGAGGGTGGTGGTGTGTGGCGGAGTCACCTAGTGCAG | 3360 fluorescence intensity (a.u.)
